# Screening data: PubChem, National Center for Advancing Translational Sciences (NCATS)
# A selection: hits, their analogues and other compounds. The true share with any hit is near 7.3%.
# SMN2 splice up – SMN2 splice variant enhancement. HEK293 SMN2-luciferase splicing reporter, luminescence, 30-36 h. Potency, µM (titrated, usually from 46.1 µM), inactives show at the top dose activity change, positive = activation, actives largely listed as activators. 210,000 tested, 2.8% active; further: % of control where 0% means no effect; nearly all actives have a fitted effect of over 55% in size
#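 HEK293 cells carry an SMN2 minigene-luciferase reporter in which exon 7 inclusion puts luciferase in frame. Cells were seeded at 2000 cells/well, attached for 10-12 hours, then exposed to compounds for 30-36 hours at 37C before ONE-Glo luminescence.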
# FLuc modulator – inhibits or activates purified firefly luciferase, miR-21 counter-screen. 360,000 tested, 6.9% active. P08659. purified FLuc, Km substrates, luminescence inhibition. Potency, µM (series often up to 57.5 µM), without a hit: at the top dose activity change, negative = inhibition, hits mostly inhibitors;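 further: plate controls were vehicle for no effect and reference inhibitor for full effect; nearly all actives have a fitted effect of over 55% in size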
# Target sequence (P08659 whole entry, looked up): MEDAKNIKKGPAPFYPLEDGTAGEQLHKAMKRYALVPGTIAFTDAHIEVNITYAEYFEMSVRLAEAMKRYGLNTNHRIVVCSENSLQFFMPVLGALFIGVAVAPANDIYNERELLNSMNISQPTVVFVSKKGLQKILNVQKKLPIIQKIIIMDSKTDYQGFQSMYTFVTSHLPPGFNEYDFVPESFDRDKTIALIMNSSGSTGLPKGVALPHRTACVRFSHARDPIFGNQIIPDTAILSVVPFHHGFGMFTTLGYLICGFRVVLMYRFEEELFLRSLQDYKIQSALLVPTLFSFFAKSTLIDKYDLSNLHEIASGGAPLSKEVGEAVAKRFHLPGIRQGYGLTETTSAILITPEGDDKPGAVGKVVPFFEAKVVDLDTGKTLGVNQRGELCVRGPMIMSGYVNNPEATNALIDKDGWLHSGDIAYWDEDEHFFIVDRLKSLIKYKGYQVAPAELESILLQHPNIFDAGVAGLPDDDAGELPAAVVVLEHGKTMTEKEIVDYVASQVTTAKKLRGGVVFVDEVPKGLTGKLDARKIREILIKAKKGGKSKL
#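 Purified P. pyralis luciferase, 10 nM final, with Km-level 10 uM D-luciferin and 10 uM ATP in 50 mM Tris acetate pH 7.5, 10 mM Mg acetate, 0.01% Tween-20, 0.05% BSA; 6-point qHTS titration about 60 µM downward; luminescence read.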
# p53 reactivator – restores transcriptional activity of mutant p53; H1299 p53-A138V BP100-luciferase reporter, luminescence, 24 h; Potency, µM (highest dose often 92.2 µM), for inactives: top-dose activity change, positive = activation, most hits filed as activators; 320,000 tested, 0.063% active; further: % of control where 0% means no effect; nearly all actives have a fitted effect of over 45% in size
#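 p53-null H1299 cells stably carrying temperature-sensitive p53-A138V and a BP100-luciferase reporter were pinned with compounds (4-point, 1:5 series) and held 24 hrs at 37 deg C. Luminescence was read 10 min after detection reagent.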
# NPC1 prom act – activators of NPC1 promoter; Potency, µM (top dose mostly 9.22 µM), for the others: top-dose activation, most hits filed as activators; Huh7 NPC1 promoter luciferase reporter, 24 h; 320,000 tested, 2.4% active; further: % of control where 0% means no effect; nearly all actives have a fitted effect of over 60% in size
#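 NPC1 promoter–luciferase Huh7 cells; 24 h compound; luminescence.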
# Rab9 promoter act – Rab9 promoter activation; Huh7 Rab9 promoter-luciferase reporter, luminescence, 24 h; Potency, µM (highest dose often 9.22 µM), without a hit: at the top dose activation, negative = inhibition, hits mostly activators; 320,000 tested, 2.8% active; AID 485297; further: % of control where 0% means no effect; nearly all actives have a fitted effect of over 60% in size
#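 Huh7 reporter line, Rab9 promoter upstream of luciferase. Compound exposure 24 h at 37 °C in reduced-serum medium with 10% FBS. Read-out: luminescence.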
# ELG1 genotox – genotoxicity induction in ELG1-luciferase HEK293T cells; HEK293T ELG1-luciferase reporter, luminescence, 16 h; Potency, µM (titrated, usually from 46 µM), for inactives: at the highest dose activity change, positive = activation, hits mostly activators; 330,000 tested, 1.3% active; AID 504466; further: % of control where 0% means no effect; nearly all actives have a fitted effect of over 60% in size
#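 ELG1-luciferase HEK293T cells, 2,000/well; compound pinned in; 16 hr, 37 °C, 5% CO2; ONE-Glo, 30 min RT; luminescence on CCD imager.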
# Numbers without * were called inactive; ? = inconclusive; nt = no result given; [ ] = remark or other dose. The call rests on the fitted dose curve; in most records, active means well fitted curve in the direction sought with a large enough effect; inconclusive means small, poorly fitted or top-dose-only effect, or another doubt; inactive means no such curve, though single readings can be large; an effect the other way counts as inactive or inconclusive. Potency means the concentration at half of the fitted maximal effect.
SMILES,SMN2 splice up,FLuc modulator,p53 reactivator,NPC1 prom act,Rab9 promoter act,ELG1 genotox
C=CC(=O)Nc1sc2c(c1C(N)=O)CCCC2,nt,?,-26%,-12%,-3%,4%
CC(C)(C)c1ccc(-c2n[nH]c(=S)n2/N=C/c2ccncc2)cc1,19%,11µM*,2%,12%,25%,2%
COc1ccc(S(=O)(=O)N2CCCCC2)cc1NC(=O)c1[nH]c(C)c(C(C)=O)c1C,nt,nt,-11%,nt,nt,12µM*
O=C(Oc1ccc(-c2ccccc2)cc1)N1CCCCC1,?,8.5µM*,nt,nt,nt,nt
C=CCc1cccc(/C=N/NC(=O)c2ccccc2OC)c1O,-102%,13µM*,?,24%,-3%,?
CCCCN(CC)CCCNC(=O)C1CCN(c2nc3ccc(CC)cc3s2)CC1,-52%,19µM*,nt,nt,nt,nt
COc1ccc(Oc2cc(C)c3ccccc3n2)cc1,-17%,?,?,0%,10%,8%
O=C(COc1ccccc1F)N/N=C1\CCCc2ccccc21,nt,15µM*,?,?,?,?
CCCS(=O)(=O)Nc1cc(-c2cn3cccc(C)c3n2)ccc1C,29%,12µM*,nt,nt,nt,nt
Fc1ccc(OCc2cc(-c3ccccc3)no2)cc1,nt,5.4µM*,20%,2.8µM*,3.2µM*,21µM*
Nc1nc2ccccc2n1C(=O)c1cccs1,11µM*,2.7µM*,16%,?,0.79µM*,?
CC1(C)Cc2c(sc(NC(=O)C(=O)N3CCN(CCO)CC3)c2C(N)=O)CO1,nt,0%,-2%,1%,-3%,-1%
COc1ccc(CCn2cc3c(c2-c2ccccc2Br)c(=O)n(C)c(=O)n3C)cc1OC,-1%,-9%,nt,nt,nt,nt
C1CCC[C@H]2CCCN3CC[C@H](CCCCCC[C@@H]4CCCN5CC[C@H](CC1)OC45)OC23,9%,nt,nt,nt,nt,nt
O=C(NNC(=S)Nc1ccc(Cl)cc1)c1cccs1,nt,?,5%,?,?,5%
Cc1cc(C)n(C(C)CC(=O)Nc2ccc(C)c(N(C)C)c2)n1 (stereo not drawn),nt,-3%,nt,nt,nt,nt
COc1ccc(S(=O)(=O)N2CCCCCC2)cc1C(=O)N1CCCCC1,nt,17µM*,-5%,-6%,-1%,?
Cc1cc(C)n2nc(C(=O)OCC(=O)Nc3ccc4c(c3)OCO4)nc2n1,1%,1%,-8%,14%,1%,-4%
Fc1ccccc1NC(=S)N1CCC(c2ccccc2)C1 (stereo not drawn),79%,?,18%,?,?,?
COc1cc(C(=O)O/N=C(\N)c2cccc([N+](=O)[O-])c2)cc(OC)c1OC,nt,-2%,19%,-3%,8%,7%
O=C(OCc1nc2ccsc2c(=O)[nH]1)c1ccccc1,nt,-9%,-2%,0%,-5%,1%
CS(=O)c1ccc(-c2nc(-c3ccc(F)cc3)c(-c3ccncc3)[nH]2)cc1 (stereo not drawn),20%,nt,nt,nt,nt,nt
Cc1cc(C(=O)CSC(=S)SC(C)(C)C)ccc1Cl,-9%[9.22 µM],nt,nt,nt,nt,nt
Cc1ccccc1C(=O)O/N=C1\CCS(=O)(=O)c2sccc21,16%,0.6µM*,?,?,?,12µM*
Cc1ccc(CC(=O)O/N=C(\N)c2cccc([N+](=O)[O-])c2)cc1,-14%,?,13%,-3%,2%,0%
SMILES,SMN2 splice up,FLuc modulator,p53 reactivator,NPC1 prom act,Rab9 promoter act,ELG1 genotox
CCCCCC(=O)NNC(=O)Nc1ccccc1,12%,0%,3%,-1%,3%,-2%
Cn1ncc(Br)c1C(=O)N/N=C/c1cccc(OC2CSC2)c1,-10%,-13%,-14%,-6%,-13%,2%
S=C(Nc1ccc2c(c1)OCCO2)Nc1ccccc1Cl,nt,15µM*,18%,19%,25%,?
C/C(=N\NC(=O)C1CC1)c1ccc2c(c1)OCCO2,54%,-12%,3%,9%,-32%,15%
Cc1cc(C)nc(NC(=O)/C=C/c2ccc3c(c2)OCO3)c1,nt,2.1µM*,?,3.2µM*,2.5µM*,?
CN(C(=O)c1ccco1)c1nc(-c2ccccc2)cs1,nt,5.4µM*,18%,2.5µM*,2µM*,?
CC(=O)N1CCCN(Cc2cn(-c3cccc(C)c3)nc2-c2cccc(F)c2)CC1,nt,17µM*,2%,-4%,1%,-2%
CN(C)S(=O)(=O)c1ccc(NC(=O)c2cc3ccccc3o2)cc1,0%,15µM*,22%,?,?,-1%
O=C(NCc1ccncc1)c1nc(-c2ccc(C(F)(F)F)cc2)no1,-33%,3%,0%,-4%,-14%,-3%
O=C(Nc1ccc(SC(F)F)cc1)c1cc(-c2ccc3c(c2)OCCO3)on1,nt,5.4µM*,nt,nt,nt,nt
Cc1ccc(-n2ncc3c(N4CCCCCC4)ncnc32)cc1Cl,nt,0.43µM*,nt,nt,nt,nt
CCCc1nnc(NC(=O)c2cccc(OC)c2)s1,?,24µM*,17%,3.2µM*,4.5µM*,?
COc1ccc(C(=O)Cn2c(=O)n3nc(CCn4nc(C)cc4C)nc3c3cc(OC)c(OC)cc32)cc1,nt,1%,nt,nt,nt,nt
Cc1ccc2[nH]c3c(NCc4ccco4)ncnc3c2c1,-63%,13µM*,17%,1%,4%,8%
O=[N+]([O-])c1cccc(-c2ccc(SCc3ccccn3)nn2)c1,?,27µM*,?,?,4µM*,?
CCOc1ccc(NC(=O)Nc2cccc(C(=O)O)c2)cc1,2µM*,0.027µM*,-13%,?,0.089µM*,-14%
c1csc(-c2noc(COc3ccc4c(c3)CCCC4)n2)c1,13µM*,11µM*,?,4µM*,2.8µM*,18µM*
NNC(=O)Cc1cccnc1,-14%[9.22 µM],nt,nt,nt,nt,nt
COc1ccc(N=Cc2nc(-c3ccccc3)oc2OC(=O)c2ccccc2)cc1,119%,11µM*,?,27%,?,?
CCC1CCCCN1C(=O)COC(=O)c1n[nH]c2ccccc12 (stereo not drawn),-4%,?,3%,8%,14%,2%
O=C(N/N=C/c1c(F)cccc1Cl)c1cc(C2CC2)[nH]n1,nt,17µM*,?,?,?,?
Cc1ccc2oc(-c3cccc(NC(=O)c4sc5c([N+](=O)[O-])cccc5c4Cl)c3)nc2c1,7%,-8%,nt,nt,nt,nt
Cc1cccc(C)c1OCC(=O)Nc1ccncc1,nt,0%,nt,-2%,-4%,-6%
Fc1ccc(-c2csc(Nc3ccccn3)n2)c(F)c1,nt,0.6µM*,nt,1.6µM*,2.8µM*,?
CCOC(=O)CC(=O)CSc1nc2c(cc1C#N)CCCCC2,?,9.5µM*,?,21%,?,7.1µM*
CCOc1ccc(C(=O)N(Cc2nc(-c3cccc(C)c3)no2)C(C)C)cc1,nt,3%,nt,nt,nt,nt
